According to PubChem BioAssay (NCI):
This is part of a sample that, as a whole, favours compounds with a hit. Of some 83,000 tested, about 20% had one in any assay.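 Testing used 96-well plates and a 48-hour single-concentration exposure. Example: -40 means 40% of the starting cells died.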 Unmarked numbers belong to inactive results. Active and inactive are the calls of the source. Rule for the calls: active = growth percent below 10; inactive = the rest.

Tested on: CAKI-1 renal
Assay: NCI-60 one-dose screen, 48 h (100 = growth as untreated, 0 = no growth, -100 = all killed)
Details: 10 µM unless noted

| Structure (SMILES) | growth [%] |
| --- | --- |
| CC(C)(C)c1cc(-c2nc3ccc(N4CCN(S(C)(=O)=O)CC4)cc3[nH]2)cc(C(C)(C)C)c1O | 75.5 |
| CCCCN1C(=O)/C(=c2\sc3n(c2=O)C2C(NN=3)N(CC)C(=O)N2CC)c2ccccc21 (stereo not drawn) | 18.1 |
| N#Cc1nn(-c2cc(=O)[nH]c3ccc(Cl)cc23)c(N)c1C#N | 101 |
| Cc1ccc(-n2c(=S)[nH]c3sc4c(c3c2=O)CCC(=O)C4)cc1 | 28.6 |

Tested on: A498 renal
Assay: as above
Details: 10 µM unless noted

| Structure (SMILES) | growth |
| --- | --- |
| O=Cc1ccc([N+](=O)[O-])s1 | 94.5% |
| CC(C)(C)n1cc(-c2ccnc(NCCCNS(=O)(=O)c3ccc(F)cc3)c2)c(-c2cccc(F)c2)n1 | 70.2% |
| O=C1C(Cl)=C(Nc2ccc(O)cc2)C(=O)N1Cc1ccc(Cl)cc1 | 75.4% |
| COc1cc(CNC(=O)CCCC/C=C/C(C)C)ccc1OCc1nnc(Nc2ccc([N+](=O)[O-])cc2)o1 | 56.8% |
| O=C(N/N=C/c1ccc(F)cc1)c1ccc(C(F)(F)F)nc1Nc1cccc(C(F)(F)F)c1 | -1.26% (active) |
| C=C(C)[C@@H]1CC[C@]2(C(=O)NCCNCCN)CC[C@]3(C)[C@H](CC[C@@H]4[C@@]5(C)C/C(=C/c6ccncc6)C(=O)C(C)(C)[C@@H]5CC[C@]43C)[C@@H]12 | 95.7% |
| O=C(COc1ccc(-c2nc3ccccc3[nH]2)cc1)N=Nc1c(O)[nH]c2ccc(Cl)cc12 | 89.8% |
| C/C(=N/O)c1ccc(F)cc1 | 111% |
| COc1ccc(C2=Nc3c/c(=C\c4c(O)[nH]c5ccc(Cl)cc45)ccc3=N2)cc1 | 25.9% |
